Source: ChEMBL document CHEMBL3433997, “St. Jude Leishmania screening dataset” (2016)
Values joined by “and” are separate entries in the source; they are usually repeats but may differ in a detail not shown here. Equal values may be shown once.

Assays:
Type in all cases: functional
[1] = target: Solute carrier family 2, facilitated glucose transporter member 1 (Homo sapiens) (UniProt P11166); experiment: ST_JUDE_LEISH: Cytotoxicity at 2uM final concentration against transgenic Leishmania Mexicana promastigotes LmGLUT1 that are glucose transport deficient and complemented with the human glucose transporter GLUT1. Activity is measured by DNA content using SYBR green in vitro
[2] = target: Hexose transporter 1 (Plasmodium falciparum) (UniProt O97467); experiment: ST_JUDE_LEISH: Cytotoxicity at 2uM final concentration against transgenic Leishmania Mexicana promastigotes LmPfHT that are glucose transport deficient and complemented with the Plasmodium falciparum hexose transporter. Activity is measured by DNA content using SYBR green in vitro
[3] = target: Glucose transporter (Leishmania mexicana) (UniProt O61059); experiment: ST_JUDE_LEISH: Cytotoxicity at 2uM final concentration against transgenic Leishmania Mexicana promastigotes LmGT2 that are glucose transport deficient and complemented with the L. Mexicana glucose transporter 2. Activity is measured by DNA content using SYBR green in vitro

Solute carrier family 2, facilitated glucose transporter member 1 (Homo sapiens), sequence (P11166 whole entry): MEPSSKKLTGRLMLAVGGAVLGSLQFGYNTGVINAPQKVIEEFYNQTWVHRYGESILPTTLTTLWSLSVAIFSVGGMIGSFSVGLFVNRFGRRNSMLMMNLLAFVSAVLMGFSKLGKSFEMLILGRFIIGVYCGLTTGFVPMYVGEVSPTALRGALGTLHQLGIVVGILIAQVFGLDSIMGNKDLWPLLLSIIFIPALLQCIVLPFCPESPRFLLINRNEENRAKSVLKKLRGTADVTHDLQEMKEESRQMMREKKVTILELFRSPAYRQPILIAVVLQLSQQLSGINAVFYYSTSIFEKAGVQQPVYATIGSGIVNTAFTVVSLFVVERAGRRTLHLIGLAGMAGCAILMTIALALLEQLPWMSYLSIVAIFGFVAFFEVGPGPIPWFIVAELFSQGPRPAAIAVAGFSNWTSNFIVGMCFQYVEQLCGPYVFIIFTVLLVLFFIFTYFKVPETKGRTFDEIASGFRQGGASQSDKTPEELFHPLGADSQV

| Structure (SMILES) | inhibition [1] | inhibition [2] | inhibition [3] |
| --- | --- | --- | --- |
| COc1cc(NC(=O)c2sc(-c3ccc(Cl)cc3)cc2NC(=O)CN2CCCC2)ccc1OCCN1CCCC1 | 5.97% | 9.91% | 4.39% |
| FC(F)(F)c1cccnc1N1CCC(Nc2nc3cc(Cl)ccc3[nH]2)CC1 | 5.58% | 1.96% | 3.47% |
| CCCOc1ccc(N2C(N)=NC(N)=NC2(C)C)cc1 | 3.43% | 1.16% | 2.09% |
| COc1ccc2nc3cc(Cl)ccc3c(NCCCCNc3c4ccc(Cl)cc4nc4ccc(OC)cc34)c2c1 | 11.8% | 12.5% | 9.15% |
| Cc1cc(C)c(C(=O)Nc2n[nH]c3nnc(-c4cccc(F)c4F)cc23)c(C)c1 | 0.09% | -0.09% | 0.28% |
| CC(C(=O)N1CCCC1)N1CCN(S(=O)(=O)c2ccc(C(C)(C)C)cc2)CC1 (centres undefined) | -0.57% | 0.46% | 4.07% |
| Cc1cc(N[C@@H](CC(C)C)C(=O)NC2CCCC2)nc(NCC2CCCCC2)n1 | 3.95% | 3.89% | 0.25% |
| O=C(NCC1CCN(Cc2cccc(F)c2)C1)c1cc(-c2cccc(C(F)(F)F)c2)cs1 (centres undefined) | -1.66% | -2.49% | 2.59% |
| N#CCCN1CCN(Cc2ccc(-c3cccc(-c4nc5cc(F)ccc5[nH]4)c3)cc2)CC1 | 2.61% | 2.18% | 3.17% |
| COc1cccc(CNC(=O)c2cc(CNCc3ccccc3)ccc2-c2cccc(CNCc3ccc(-c4ccccc4)cc3)c2)c1 | 3.83% | 4.88% | 6.21% |
| COCCCC1C(=O)OC2CCCC21 (centres undefined) | 0.19% | 3.28% | 2.52% |
| CN(C)CCn1cc(C(=O)c2cc(Cl)ccc2O)cc1-c1nc2ccccc2c(=O)[nH]1 | 0.7% | -0.71% | -2.96% |
| COc1ccc(Nc2nc(NC3CCCC3)cc(-c3ccc(OC)cc3)n2)cc1 | -0.76% | 0.56% | -0.75% |
| COc1ccc(Nc2nccc(N3CCC(NC(=O)C(C)c4ccc(Cl)cc4)C3)n2)cc1 (centres undefined) | -0.18% | 0.96% | 1.34% |
| Nc1ncc(-c2ccccc2)cc1-c1cccc2ncccc12 | 7.53% | 9.12% | 6.36% |
| O[C@@H](c1cc(C(F)(F)F)nc2c(C(F)(F)F)cccc12)[C@H]1CCCCN1 | 13.6% and 1.21% | 8.31% and 0.88% | 7.19% and 1.05% |
| Cc1c(Cc2ccccc2)c(=O)oc2c(C)c3c(cc12)CN(CC(C)c1ccccc1)CO3 (centres undefined) | 4.3% | 4.73% | 5.8% |

| Structure (SMILES) | inhibition [1] | inhibition [2] | inhibition [3] |
| --- | --- | --- | --- |
| Nc1nc2ccc(S(=O)(=O)Nc3ccc(C(=O)N[C@@H](CCC(=O)O)C(=O)O)c(F)c3)cc2c(=O)[nH]1 | 0.57% | 1.22% | 1.53% |
| O=C(NC1CC1)c1ccc(Cn2c(SCc3cccc([N+](=O)[O-])c3)nc3ccccc3c2=O)cc1 | 1.19% | 0.54% | 0.2% |
| Cc1cc(Cl)ccc1NC(=O)NCCCCCN1CCC(c2c[nH]c3ccccc23)CC1 | 11.4% | 14.9% | 10.4% |
| c1ccc(C(c2ccccc2)N2CCN(C(c3cccnc3)c3nnnn3C3CCCC3)CC2)cc1 (centres undefined) | 4.64% | -0.82% | -1.23% |
| C/C=C/COc1ccc(-c2c(C)[nH]c(C)c(Cl)c2=O)cc1 | 4.66% | 6.53% | 4.16% |
| COc1ccc(NC(=O)[C@H](Cc2ccccc2)Nc2cc(C)nc(NCCN3CCCC3)n2)cc1 | 11.2% | 9.21% | 7.49% |
| Clc1ccc(Nc2nc(-c3ccccn3)cs2)nc1 | 67.7% | 27.3% | 22.7% |
| N#Cc1ccc(C=CC(=O)NC2CCC(CCN3CCc4ccc(-c5cnccn5)cc4CC3)CC2)cc1 (centres undefined) | 4.1% | 2.97% | 0.59% |
| Nc1n[nH]c(-c2ccccc2Nc2ccnc3cc(-c4nccs4)ccc23)n1 | 1.03% | 0.07% | -0.15% |
| O=C1Nc2ccc3ncccc3c2/C1=C/Nc1ccc(N2CCN(CCO)CC2)cc1 | 2.74% | 2.28% | 2.47% |
| CCOc1ccc2c(=NN=Cc3cccc(OC)c3)cc(C)[nH]c2c1 | -0.74% | -0.19% | -0.12% |
| CN(C)CCOc1cc(NC(=O)Nc2ccc(Cl)cc2C(F)(F)F)ccc1I | 3.57% | 1.15% | -3.2% |
| CN(CCN(C)C(=O)NCc1ccccc1)C(=O)NCc1ccccc1 | 3.05% | 3.69% | 3.75% |
| CC(C)C[C@H](NC(=O)c1cc2ccccc2s1)C(=O)N[C@H]1CCN(Cc2ccc(OCCN3CCNCC3)c3ccccc23)C1 | -0.59% | -2.98% | 0.51% |
| O=c1cc(NCCCCNCc2ccc(Br)c(Br)c2)[nH]c2ccccc12 | 0.91% | 0.5% | -4.13% |
| CCN(CCCN1CCCCC1)c1cc(C)nc(Nc2ccc(Cl)c(C(F)(F)F)c2)n1 | 0.03% | -0.3% | -1.78% |
